From PubChem BioAssay (NCI)
The panel holds about 83,000 compounds, 20% with a hit somewhere; the sample as a whole holds those more often.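 Interpretation: 100, growth as untreated; towards 0, rising growth inhibition; 0, no net growth; 0 to -100, cell death. Compounds scoring below 10 were considered active.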 Values without a mark were called inactive. The source made the active and inactive calls.

test system: HCT-116 colon; assay: NCI-60 one-dose screen, 48 h (100 = growth as untreated, 0 = no growth, -100 = all killed); settings: 10 µM unless noted
Method: Growth inhibition of the HCT-116 human tumor cell line is measured as a screen for anti-cancer activity. Cells are grown in 96 well plates and exposed to the test compound for 48 hours. Compounds are tested at a single concentration, which is 10^-5 M for most compounds. The reported endpoint is percent growth (GI% or GIPRCNT), where numbers from 0 - 100% represent growth inhibition, and numbers from -100% - 0 represent cell death. For example, a value of 40 represents 60% growth inhibition. A value of 0 means no net growth occurred over the course of the experiment. A value of -40 indicates 40% of cells at the beginning of the experiment died by the end of the experiment. A value of -100 means all cells are dead at the end of the experiment.
NCI-60 Human Tumor Cell Lines Screen was performed using the standard one-dose NCI protocol, which is described in more detail at https://dtp.cancer.gov/discovery_development/nci-60/default.htm.
Compounds with GIPRCNT values below 10 were considered active. Activity score was based on GIPRCNT using the following formula: […]
Score is 0 for GIPRCNT values of 100 or above, 50 for GIPRCNT values of 0, and 100 for GIPRCNT values of -100.

Structure (SMILES)	growth
Fc1ccc(-n2cc(COc3ncnc4sc5c(c34)CCCC5)nn2)cc1Cl	101%
CC(C)CCSc1nc(NNC(N)=O)c(C#N)c(-c2ccccc2)n1	38.3%
CN1CCN(c2cc(F)c(NC3=C(Cl)C(=O)c4ncccc4C3=O)c(F)c2)CC1	-69.7% (active)
CC(=O)N1N=C(c2cccc(Nc3ccncc3)c2)CC1c1ccccc1 (stereo not given)	-24.4% (active)
CC(C)Sc1nc(NN)c(C#N)c(-c2ccccc2)n1	87.9%
Cc1cn(-c2cc(C(=O)Nc3cccc(C#Cc4cccc5[nH]nc(N)c45)c3)cc(C(F)(F)F)c2)cn1	23.3%
O=C1Nc2c(ccc(Cl)c2Cl)/C1=C/c1ccccn1	24.2%
O=c1[nH]nc(-c2ccc(Br)cc2)cc1Cc1ccc(O)cc1	100%
Cn1ncc2c(Nc3ccccc3Cl)nc(Cl)nc21	99.4%
Cn1/c(=N/NC(N)=S)ccc2ccccc21	7.01% (active)
CN1C2CCC1CN(c1cnc(C(=O)Nc3cc(F)cc4cccnc34)cn1)C2	18.8%
O=C(CN1CCOCC1)Nc1ccc2ncnc(Nc3ccc(Oc4cccc(C(F)(F)F)c4)c(Cl)c3)c2c1	45.1%
O=S(=O)(NCCCNc1nccc(-c2c(-c3cccc(O)c3)nc3occn23)n1)c1ccc(Br)cc1	65.2%
CC(=O)Nc1ccc(S(=O)(=O)NC2CCCCC2)cc1	103%
Cn1c(COC(=O)NCCc2ccccn2)nc2c(N3CCOCC3)nc(Cl)nc21	-69.8% (active)
COc1ccc(C(=O)/C=C/c2c(OC)cc(OC)cc2OC)c(OC)c1	18.2%
C(=C\c1n(Cc2ccc3ccccc3c2)c(-c2ccccc2)c(-c2ccccc2)[n+]1Cc1ccc2ccccc2c1)/c1ccccc1	-80.9% (active)
O=C(O)/C=C\C(=O)N1C/C(=C\c2ccccc2Cl)C(=O)/C(=C/c2ccccc2Cl)C1	-97.2% (active)
O=S(=O)(c1ccc(N/N=C\c2ccccc2)cc1)c1ccc(N/N=C/c2ccccc2)cc1	52.6%
O=C(Nc1cccc(C2=NCCN2)c1)c1ccc(OCCCOc2ccc(C(=O)Nc3cccc(C4=NCCN4)c3)cc2)cc1	6.6% (active)

Structure (SMILES)	growth
CCc1c(Nc2ccc(C)cc2)[nH]c(N)nc1=S	98.3%
Cc1ccc(S(=O)(=O)Nc2ccc(Cl)cc2)cc1	97.4%
CN1C(=O)N(C)[C@H]2NC(NN)=N[C@H]21	96.9%
COc1ccc(C2=C(c3ccccc3)c3ccc(OC(C)=O)cc3OC2(C)C)cc1	88.9%
Nc1nnc2cc(Cl)ccc2n1	101%
COc1cccc2c1C(=O)c1c(O)c3c(c(O)c1C2=O)C[C@@](O)(C(=O)CO)C[C@@H]3O[C@H]1C[C@H](N)[C@@H](O)[C@H](C)O1	5.25% (active)
O=C(/C=C/c1ccc[nH]1)c1ccc(-n2ccc(C(F)(F)F)n2)cc1	87.3%
O=C(Nc1ccc2cc3ccc(NC(=O)N4CCCCCC4)cc3nc2c1)N1CCCCCC1	-53.1% (active)
COc1cc(C2CC(c3cccc(Nc4ccncc4)c3)=NN2c2ccc(Cl)cc2)cc(OC)c1OC (stereo not given)	105%
COc1ccc2nc(N=Nc3c(O)ccc4ccccc34)sc2c1	26.6%
COc1cccc2cc(-c3cc4ccccc4[nH]3)/c(=N/C(=S)Nc3ccc(C)cc3)oc12	49.3%
COc1ccc(-c2cnc(N)nc2-c2ccc(OC)cc2O)cc1	80.4%
O=S(=O)(NCCNc1nccc(-c2c(-c3cccc(F)c3)nc3occn23)n1)c1cccc2ccccc12	36.1%
CC1(C)CN(c2cnc(C(=O)Nc3cc(F)cc4cccnc34)cn2)CCN1	11.4%
O=C(NCCc1ccccn1)OCc1nc2nc(Cl)nc(N3CCOCC3)c2[nH]1	-71.8% (active)
O=C1Nc2cc(-c3ccncc3)ccc2/C1=C/c1ccc[nH]1	57.2%
Clc1nc(Nc2ccccc2)nc(Nc2ccccc2)n1	93.2%
CC(=O)OCCCCCNc1ccccc1	113%
O=C1NC(=S)NC(=O)C1=Cc1cn(Cc2ccccn2)c2ccccc12	2.36% (active)
CO[C@@H]1[C@H](N(C)C(=O)c2ccccc2)C[C@@H]2O[C@]1(C)n1c3ccccc3c3c4c(c5c6ccccc6n2c5c31)C(=O)NC4=O	25.8%
